Assay outcomes: PubChem, The Scripps Research Institute Molecular Screening Center
Hits are enriched below; roughly 3.5% of the tested compounds scored in any of these assays.
FBW7 act: FBW7 E3 ligase activators, primary screen, biochemical, AlphaScreen, human; F-box/WD repeat-containing protein 7 (Homo sapiens), Q969H0; AlphaScreen FBW7–phospho-cyclin E peptide binding, activator screen; normalized activity (activation), % at 26.1 µM; 650,000 tested, 0.13% active; in the data active = normalized activity above about 1.9%;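 note: purified mutant Fbw7 with reduced substrate affinity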
Target sequence (Q969H0 whole entry, looked up): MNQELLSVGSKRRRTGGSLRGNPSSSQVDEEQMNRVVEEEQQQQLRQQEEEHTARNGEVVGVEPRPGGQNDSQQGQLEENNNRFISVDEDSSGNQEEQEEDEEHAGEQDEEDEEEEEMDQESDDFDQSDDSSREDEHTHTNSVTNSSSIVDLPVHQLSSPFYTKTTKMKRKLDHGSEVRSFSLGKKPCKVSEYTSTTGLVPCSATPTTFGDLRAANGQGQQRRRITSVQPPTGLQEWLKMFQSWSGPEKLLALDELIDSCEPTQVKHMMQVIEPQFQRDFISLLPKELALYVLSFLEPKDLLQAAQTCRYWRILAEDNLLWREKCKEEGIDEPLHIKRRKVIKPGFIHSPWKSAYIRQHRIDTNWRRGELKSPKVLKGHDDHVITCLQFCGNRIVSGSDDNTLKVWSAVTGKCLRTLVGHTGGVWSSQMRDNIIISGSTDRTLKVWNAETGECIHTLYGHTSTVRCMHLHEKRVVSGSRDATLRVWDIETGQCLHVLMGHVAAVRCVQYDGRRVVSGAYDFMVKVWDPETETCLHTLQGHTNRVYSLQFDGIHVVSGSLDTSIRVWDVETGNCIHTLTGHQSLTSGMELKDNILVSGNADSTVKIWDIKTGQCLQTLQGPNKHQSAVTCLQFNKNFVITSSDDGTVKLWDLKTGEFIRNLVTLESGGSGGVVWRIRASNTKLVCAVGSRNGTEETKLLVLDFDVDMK
TEAD-YAP block: TEAD-YAP interaction inhibition, primary screen, TEAD-YAP interaction inhibitor project, luminescence, HEK-TIYL cells; TEAD-Gal4/YAP UAS-luciferase luminescence; inhibition, % at 9.12 µM; 640,000 tested, 1.4% active; AID 1259422, 2018; in the data active = inhibition above about 32%;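 note: 0% = median of test compound wells and 100% = reference inhibitor wells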
MITF primary: MITF inhibitors, primary screen, biochemical, AlphaScreen, human. Microphthalmia-associated transcription factor (Homo sapiens), O75030. 650,000 tested, 0.91% active. inhibition, % at 2.6 µM. AID 1259374, 2018. AlphaScreen MITF homodimerization, bead proximity signal; in the data active = inhibition above about 50%;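 note: 0% = vehicle wells with protein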
GPR151 activ: activators of human GPR151, primary screen, cell-based, PathHunter beta-arrestin, luminescence | 650,000 tested, 1% active | activation, % at 11.2 µM | PathHunter beta-arrestin GPR151 cells | G-protein coupled receptor 151 (Homo sapiens), Q8TDV0; in the data active = activation above about 4.9%;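 note: 0% = median of compound wells and 100% = cells with positive control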
GPR151 confirm: GPR151 activators, triplicate retest, confirmation, cell-based, PathHunter beta-arrestin, luminescence; shares compounds with GPR151 activ; GPR151 PathHunter beta-arrestin cells, 90 min; % of EA-reagent control over plate median; activation, % at 11.2 µM; 6,700 tested, under 10 active;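 active = mean percent activation across replicates above the confirmation screen cutoff of 4.91%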
GPR119 ag: GPR119 activators in beta-arrestin cells, counter-screen for GPR151 activator project, cell-based, PathHunter beta-arrestin, luminescence, triplicate; shares compounds with GPR151 activ; 90 min; 0 = compound-well median, 100 = enzyme-acceptor control; activation, % at 11.2 µM; 6,700 tested, 0.3% active;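 active = mean percent activation in the counterscreen above 29.09%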;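 note: counterscreen on off-target GPR119 to flag nonselective hits from the GPR151 activator screen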
The depositor's hits bear a star; · = not tested or not shown; ! = not confirmed by another sample.

SMILES	FBW7 act	TEAD-YAP block	MITF primary	GPR151 activ	GPR151 confirm	GPR119 ag
COc1ccc(-c2noc(CSc3nnc(C)n3-c3ccccc3)n2)cc1OC	-0.3	-4.3	-8.2	-0.6	·	·
O=C1CNC(=S)N1c1ccccc1F	0.0	2.0	0.2	1.7	·	·
O=C(NCc1cccc(CNC(=O)NCc2ccco2)c1)NCc1ccco1	0.1	1.0	-10.3	-0.7	·	·
CC1CCC(Nc2nc3ccccc3c3nc(-c4cccnc4)nn23)CC1 (stereo unspecified)	-0.1	-2.2	-0.7	8.1*	0.6	10.3
Cc1cc(C)nc(SCC(=O)Nc2ncc3c(n2)CC(C)(C)CC3=O)n1	0.0	8.5	5.5	5.6*	1.2	12.9
COc1cccc(-c2noc(CCC(=O)NC(C)C)n2)c1	-0.1	-5.2	-5.0	5.6*	-1.7	-13.9
CCN(CC)CCN1C(=O)C(O)=C(C(=O)c2cc3ccccc3o2)C1c1ccc(C)o1 (stereo unspecified)	0.2	-7.2	-20.5	6.1*	0.3	-6.2
CN1CCCC(OC(=O)c2cc(Br)ccc2Cl)C1 (stereo unspecified)	0.2	-0.2	24.8	6.2*	-0.7	-0.8
Cc1cc2nc3c(=O)n(C4CCCCCC4)c(=O)[nH]c3nc2cc1N	0.6	-20.4	5.4	5.1*	2.4	8.1
O=C(c1ccc([N+](=O)[O-])cc1)N1CCOC12CCCCC2	0.1	1.9	2.7	-2.3	·	·
CCOC(=O)C(C)NC(=O)CCc1nnc2ccc(N3CCC(C)CC3)nn12 (stereo unspecified)	-0.3	3.4	3.9	5.4*	-0.2	-3.2
CCN(CC)S(=O)(=O)c1cccc(C(=O)NN)c1	-0.1	-11.3	-3.4	5.5*	-0.2	-8.8
COc1ccccc1/C=N/N=C1/NC(=O)C(CC(=O)Nc2cccc(C(C)=O)c2)S1 (stereo unspecified)	-0.1	-5.5	-5.1	12.3*	1.3	19.8
O=C(Nc1cccc(-c2ccco2)c1)C1CCN(C(=O)c2ccsc2)CC1	0.0	3.1	10.5	2.5	·	·
CN(CCc1ccccn1)Cc1ccccc1C(F)(F)F	0.5	-2.0	34.7	-1.1	·	·
Cc1onc(-c2ccccc2Cl)c1C(=O)Nc1cccc2ccc(-n3ccnc3)nc12	-0.2	18.9	-1.8	2.5	·	·
Cc1cn2c(=O)c(C(=O)NOCc3cccc(C(F)(F)F)c3)cnc2s1	0.2	-8.6	17.2	14.4*	0.8	-2.5
c1cncc(-c2noc(C34CC5CC(CC(C5)C3)C4)n2)c1	0.0	-2.9	-10.0	6.9*	1.9	-0.2
Cc1cccc(C(=O)Nc2ccc(NC(=O)c3ccc(Br)o3)cc2)c1	0.2	-3.5	6.2	0.2	·	·
CCOC(=O)C1=C(C)NC2=C(C(=O)CC(C)(C)C2)C1c1cccc(OC)c1OC (stereo unspecified)	0.4	15.7	11.1	0.1	·	·
CCCN(CCC)CCc1cccc2c1CC(=O)N2	-0.2	-4.3	-8.7	12.4*!	-0.2	-8.5
COc1cc(OC)cc(-n2nc(C(=O)N3CCCc4ccccc43)c3ccccc3c2=O)c1	-0.1	-8.2	-4.0	2.1	·	·
Cn1cccc1-c1nc2ccc(N)cc2[nH]1	-0.1	-20.5	13.4	6.3*	-1.1	-16.4
N#CC1(C#N)[C@H](C(N)=O)[C@H]1c1ccccc1Cl	-0.2	-3.1	-6.7	-0.5	·	·
O=[N+]([O-])c1cccc(-c2nnc(-c3cccc(S(=O)(=O)N4CCOCC4)c3)o2)c1	-0.1	-4.2	2.1	-0.8	·	·
SMILES	FBW7 act	TEAD-YAP block	MITF primary	GPR151 activ	GPR151 confirm	GPR119 ag
Cc1ccc(C2C3=C(CC(C)(C)CC3=O)Nc3n[nH]c(C)c32)cc1 (stereo unspecified)	0.1	8.6	5.7	8.4*	-0.2	0.0
CC(=O)c1cccc(NC(=O)CN(C)S(=O)(=O)c2ccc(F)cc2)c1	0.0	-6.5	0.0	5.9*	-0.9	-7.2
O=C1c2ccccc2C(=O)C1(Nc1ccc(Br)cc1)c1ccccc1	0.0	16.0	-4.7	6.9*	-0.2	-2.9
Oc1ccccc1CNC1CCN(Cc2ccccc2)CC1	0.1	17.6	1.7	2.1	·	·
CCc1ccccc1Nc1nncc(=O)[nH]1	0.0	10.5	-1.0	7.2*	-1.6	-9.5
CSc1nc2c(c(=O)n1C)C1(CCCC1)Cc1ccccc1-2	0.0	2.3	-6.6	-1.1	·	·
S=C(Nc1nc2ccc3ccccc3c2s1)c1ccccc1	0.5	-21.6	-13.0	0.1	·	·
Cc1occc1C(=O)NC(C)c1nnc2n1CCN(Cc1cccnc1)CC2 (stereo unspecified)	0.0	1.4	8.0	-0.8	·	·
COc1cc(Nc2nc(NCc3cccnc3)nc3c2ncn3CCN2CCCC2=O)cc(OC)c1OC	0.0	-3.7	-3.6	5.0*	-0.5	-7.1
N#C/C(=C\c1cccc([N+](=O)[O-])c1)c1c(C#N)c(N)nc(N2CCCCC2)c1C#N	0.1	1.8	18.9	-0.8	·	·
O=C(NN1C(=O)C2C(c3ccccc3)C=CC(c3ccccc3)C2C1=O)c1ccncc1 (stereo unspecified)	0.2	8.2	-20.4	6.1*	0.2	-5.3
Cc1ccc(N(C(C)C(=O)NCc2ccccn2)S(C)(=O)=O)cc1C (stereo unspecified)	-0.1	-3.3	6.9	5.4*	0.6	11.1
CCc1nc2ccccc2c(NC(=O)CN2CCC(C)CC2)c1C	-0.1	-2.4	44.0	5.3*	0.1	-3.1
Cc1ccc(-n2c3c(cc(C(=O)Nc4ccc(F)cc4)c2=O)C(=O)CCC3)cc1	0.1	-0.2	12.5	5.5*	-0.1	-2.5
Cc1ccccc1Nc1nc(N)nc(COc2ccc([N+](=O)[O-])cc2Cl)n1	0.5	-7.4	6.1	5.7*	0.5	2.9
CCN(CC(=O)Nc1ccccc1C(F)(F)F)CC(=O)Nc1cccc2ccccc12	-0.1	27.8	-0.9	1.9	·	·
C=CC(=O)Oc1ccc(N2Cc3ccccc3C2=O)cc1	-0.1	14.4	0.4	-4.4	·	·
CS(=O)(=O)NCCN1CCN(c2ccccc2)CC1	0.1	16.8	7.8	1.4	·	·
CC(C)CCSc1nc2sc3c(c2c(=O)n1C1CCCCC1)CCC3	0.2	7.2	8.8	-1.6	·	·
c1cc(-c2nc3c(c(N4CCCC4)n2)CNCC3)ccn1	-0.1	-3.1	-8.9	1.2	·	·
CCOc1ccc(S(=O)(=O)Nc2ccc(-c3cn4ccccc4n3)cc2)cc1	-0.1	0.3	-0.5	4.5	·	·
O=C1Nc2ccc([N+](=O)[O-])cc2C12NN=C(c1ccccc1)S2 (stereo unspecified)	0.1	-43.5	8.7	5.0*	0.5	15.2
